Results filed as inconclusive are left out. Calls of active or inactive are those of the source. Unless noted, the call rests on the fitted dose curve; in most records, active means well fitted curve in the direction sought with a large enough effect; inconclusive means small, poorly fitted or top-dose-only effect, or another doubt; inactive means no such curve, though single readings can be large; an effect the other way counts as inactive or inconclusive.
Experiments:
[1] = Cell Viability - BJ (AID 421; calls by dose curve;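 further: potency means the concentration at half of the fitted maximal effect; cells exposed to compound for 40 hours at 37 °C before readout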); details: BJ fibroblast viability, qHTS
Method in brief: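 Luminescent ATP signal (CellTiter-Glo, 20 min at room temperature) served as the read-out of viable BJ cells after 40 hours of compound treatment. Responses were scaled between DMSO and 100 uM tamoxifen, and AC50 values were obtained by Hill modeling.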

[2] = Cell Viability - Hek293 (AID 427;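 active means compounds whose dose-response curve shows a full or clear partial loss of cell viability, called from curve shape rather than a numeric limit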;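 further: potency means the concentration at half of the fitted maximal effect; cells exposed to compound for 40 hours at 37 °C before reading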); details: qHTS
Method in brief: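 Luminescent ATP read-out (CellTiter-Glo, 20 min RT) after 40 hr compound exposure at 37 °C in complete medium. Signal normalized to DMSO (basal) and 100 uM tamoxifen (100% inhibition); concentration-response fitted with the standard Hill equation to give AC50.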

[3] = Cell Viability - HepG2 (AID 433; calls by dose curve;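 further: potency means the concentration at half of the fitted maximal effect; potency for ATP loss meaning cytotoxicity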); details: qHTS
Method in brief: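 Read-out is luciferase-based quantitation of cellular ATP as a measure of viable HepG2 cells after 40 h treatment at 37 °C. Signal decrease is scaled between DMSO-only and 100 uM tamoxifen controls, with AC50 fitted by the Hill equation.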

[4] = Cell Viability - MRC5 (AID 434; calls by dose curve;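 further: potency means the concentration at half of the fitted maximal effect; potency reflects cytotoxicity seen as loss of intracellular ATP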); details: MRC5 lung fibroblast viability, qHTS
Method in brief: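 MRC5 normal human lung fibroblasts (1500/well) were treated with compounds for 40 hr at 37 °C in complete medium, and viable cells were measured as intracellular ATP by CellTiter-Glo luminescence. AC50 came from Hill fits, normalized to DMSO and 100 uM tamoxifen.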

[5] = molecular target: Mitogen-activated protein kinase 10 (Mus musculus) (UniProt Q61831); assay: JNK3 AlphaScreen Assay (AID 530; active means well fitted curve in either direction with a large enough effect, not every such curve was filed as active;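 further: kinase came from lysate of stimulated human HepG2 cells; signal reports phosphorylation of biotinylated GST-cJun 1-79 at Ser73 with 10 µM ATP; series mostly up to about 57 µM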)
Method in brief: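 Inhibitors reduce antibody binding to phosphorylated biotin-cJun, lowering AlphaScreen luminescence. Lysates from HepG2 cells pre-activated by IL-1beta plus TNF-alpha supplied JNK3; compounds were titrated.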

[6] = Cell Viability - HUV-EC-C (AID 542); further: nearly all actives have a fitted effect of over 35% in size
Method in brief: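 HUV-EC-C human vascular endothelial cells, 1000/well, exposed to compound for 40 hr at 37 °C in complete medium. Intracellular ATP was read by CellTiter-Glo luminescence. AC50 came from Hill-equation fits of concentration-response data.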

[7] = Cell Viability - SH-SY5Y (AID 544); further: nearly all actives have a fitted effect of over 55% in size
Method in brief: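 SH-SY5Y human neuroblastoma cells (1500/well) incubated 5 h, then compound-treated 40 h at 37 °C in complete medium. Viability read as intracellular ATP by CellTiter-Glo luminescence after 20 min; AC50 from Hill-equation fits of qHTS concentration-response.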

[8] = Cell Viability - Mesenchymal (AID 546);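 further: cells exposed to compound for 40 hours before reading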
Method in brief: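 Normal human renal glomerulus-derived kidney mesenchymal cells, 1000 per well in complete medium, were treated with compounds for 40 hr at 37 °C. Viability was read as intracellular ATP by CellTiter-Glo luminescence; AC50 values came from Hill-equation fits of qHTS concentration-response data.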

[9] = Cellular Toxicity (caspase-3) HepG2 (AID 654);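 further: cells exposed to compound for 16 hours before reading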
Method in brief: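 HepG2 cells (1500/well) were treated 16 h at 37 °C in complete medium, then caspase 3/7 activity was read by Caspase-Glo luminescence. Data were normalized to DMSO and 100 uM tamoxifen; AC50 came from Hill-equation fits of qHTS concentration-response.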

[10] = Cellular Toxicity (caspase-3) Jurkat (AID 655);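 further: cells exposed to compound for 16 h at 37 °C before reading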
Method in brief: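 5000 Jurkat cells/well; compound 16 hr, 37 °C; Caspase-Glo 3/7 added, 20 min RT; luminescence read. Norm: DMSO = 0%, tamoxifen 100 uM = 100%. AC50, Hill model.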

[11] = Cellular Toxicity (caspase-3) HUV-EC-C (AID 656)
Method in brief: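 qHTS; HUV-EC-C, 1000 cells/well; 5 hr settle, 16 hr cmpd, 37°C; Caspase-Glo 3/7, 20 min RT; luminescence. Norm: DMSO = 0%, tamoxifen 100 uM = 100%. Hill-fit AC50.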

[12] = Cellular Toxicity (caspase-3) SHSY5Y (AID 657)
Method in brief: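 qHTS, SH-SY5Y, 1500 cells/well, 5 h pre-incubation 37 °C; compound 16 h 37 °C; Caspase-Glo 3/7 1 h RT; luminescence. Norm.: DMSO = 0, 10 uM staurosporine = 100%. Hill fit → AC50.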

[13] = Cellular Toxicity (caspase-3) BJ (AID 658)
Method in brief: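 Luminescent aminoluciferin-substrate cleavage reports caspase 3/7 activity in normal human BJ fibroblasts after 16 hr compound exposure at 37 °C. Normalized to DMSO (basal) and 10 uM staurosporine (100%); AC50 from Hill fit of concentration-response.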

[14] = Cellular Toxicity (caspase-3) MRC-5 (AID 659)
Method in brief: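 Luminescence from caspase-cleaved aminoluciferin substrate (Caspase-Glo 3/7, 1 hr RT) reports caspase 3/7 activity in MRC-5 lung fibroblasts after 16 hr compound exposure. Normalized to DMSO basal and 10 uM staurosporine as 100%; AC50 from Hill fits.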

[15] = Cellular Toxicity (caspase-3) Mesangial (AID 660);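 further: cells exposed to compound for 16 h before the caspase read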
Method in brief: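 Human renal glomerular mesangial cells, 1000/well, 5 h at 37 C before 16 h compound treatment. Caspase-Glo 3/7 luminescence after 20 min; normalized to DMSO and 100 uM tamoxifen, AC50 from Hill fit.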

[16] = Cellular Toxicity (caspase-3) SK-N-SH (AID 661)
Method in brief: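 Human SK-N-SH neuroblastoma cells, 1500/well, were exposed to compounds for 16 hours at 37 °C. Caspase-Glo 3/7 luminescence was normalized to DMSO (basal) and 10 uM staurosporine (100%), and AC50 came from a Hill fit.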

[17] = Cellular Toxicity (caspase-3) H-4-II-E (AID 663);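 further: cells exposed to compound for 16 hr before readout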
Method in brief: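 Luminescence from caspase-cleaved aminoluciferin substrate, read 20 min after reagent addition, reports caspase 3/7 activation in rat H-4-II-E cells after 16 hr compound exposure. Normalized to DMSO (basal) and 100 uM tamoxifen (100%); AC50 from Hill fits.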

[18] = Cellular Toxicity (caspase-3) Hek293 (AID 664);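 further: cells exposed to compound for 16 h at 37 °C before readout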
Method in brief: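 HEK293 cells in complete medium treated 16 h at 37 °C, then Caspase-Glo 3/7 luminescence read after 20 min at room temperature. Normalized to DMSO and 100 uM tamoxifen; AC50 from Hill fit of concentration-response.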

[19] = Cellular Toxicity (caspase-3) N2a (AID 665);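 further: compound exposure lasted 16 h at 37 °C before readout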
Method in brief: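 Mouse N2a neuroblastoma cells, 1500 per well, treated 16 h at 37 °C in complete medium; caspase-3/7 activity by Caspase-Glo luminescence after 1 h. Normalized to DMSO and 10 uM staurosporine; AC50 from Hill fits.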

[20] = molecular target: Cytochrome P450 3A4 (Homo sapiens) (UniProt P08684); assay: qHTS Assay for Inhibitors and Substrates of Cytochrome P450 3A4 (AID 884); further: series mostly up to about 57 µM; nearly all actives have a fitted effect of over 50% in size
Chain of Cytochrome P450 3A4 (Homo sapiens) (P08684 whole entry, looked up): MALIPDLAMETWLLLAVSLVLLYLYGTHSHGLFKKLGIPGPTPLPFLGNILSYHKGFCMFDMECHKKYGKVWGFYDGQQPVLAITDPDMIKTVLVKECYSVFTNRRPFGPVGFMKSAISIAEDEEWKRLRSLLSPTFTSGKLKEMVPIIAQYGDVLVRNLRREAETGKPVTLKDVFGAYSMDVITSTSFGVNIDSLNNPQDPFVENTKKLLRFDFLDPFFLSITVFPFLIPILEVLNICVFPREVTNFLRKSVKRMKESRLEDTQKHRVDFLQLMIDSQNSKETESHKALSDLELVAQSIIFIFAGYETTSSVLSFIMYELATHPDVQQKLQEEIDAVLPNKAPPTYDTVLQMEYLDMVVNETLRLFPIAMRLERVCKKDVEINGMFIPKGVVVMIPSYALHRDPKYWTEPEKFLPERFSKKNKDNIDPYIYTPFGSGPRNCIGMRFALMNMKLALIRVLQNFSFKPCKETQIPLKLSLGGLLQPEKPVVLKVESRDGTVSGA
Method in brief: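 20 nM human CYP3A4 with 25 uM Luciferin-PPXE (at KM) in 200 mM KPO4, preincubated 10 min with compound; NADPH regeneration started a 60 min RT reaction. Luciferin detected by luminescence, normalized to 57 uM ketoconazole as full inhibition.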

[21] = Confirmation and Secondary Assay for Modulators of Hemoglobin Beta Chain Splicing at IVS2 654 locus (AID 910);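 further: per-well total GFP intensity by laser scanning cytometry after 2-day treatment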
Method in brief: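 HeLa cells stably carrying EGFP interrupted by mutant beta-globin IVS2-654 intron (CMV-driven) were treated with compound for 2 days at 37C; corrected splicing was scored as total peak GFP intensity per well (488 nm excitation, 500-520 nm emission).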

[22] = Cell Viability - LYMP2-001 (AID 921); further: series mostly up to about 92 µM; nearly all actives have a fitted effect of over 70% in size
Method in brief: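 Steps: seed 2500 lymphoblastoid cells/well; 5 hr, 37 C; add compound; 24 hr, 37 C; CellTiter-Glo reagent, 30 min room temperature; read luminescence. Concentration-response modeled by Hill equation for AC50.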

[23] = MultiTox-Fluor Cytotoxicity Assay - LYMP1-001 - Dead Cells (AID 946)
Method in brief: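 AC50 from Hill fit of concentration-response; data normalized to DMSO (basal) and 15 uM tetraoctylammonium bromide (100%). LYMP1-001 lymphoblastoid cells, 2500/well, 16 hr compound at 37 C; dead-cell protease fluorescence, Ex/Em 485/520.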

[24] = Cell Viability - LYMP1-002 - Assay at 16 hr (AID 948)
Method in brief: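 Seed 2500 LYMP1-002 cells per well in complete medium and hold 5 hr at 37 C. Add compound across a concentration series and incubate 16 hr at 37 C. Add CellTiter-Glo, wait 30 min at room temperature, read luminescence.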

[25] = MultiTox-Fluor Cytotoxicity Assay - LYMP1-002 - Live Cells (AID 955)
Method in brief: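 Human lymphoblastoid LYMP1-002 cells, 2500/well, treated 16 h at 37 C in complete medium. Live-cell protease activity via GF-AFC fluorescence (Ex/Em 405/510) after 60 min reagent incubation; AC50 from Hill fits.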

[26] = MultiTox-Fluor Cytotoxicity Assay - LYMP1-003 - Dead Cells (AID 961); further: nearly all actives have a fitted effect of over 70% in size
Method in brief: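 Human lymphoblastoid LYMP1-003 cells (2500/well) were treated with compounds for 16 hr at 37 C in complete medium. Dead-cell protease release was read by bis-AAF-R110 fluorescence (Ex/Em 485/520). AC50 came from Hill fits, normalized to DMSO and 15 uM tetraoctylammonium bromide.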

[27] = MultiTox-Fluor Cytotoxicity Assay - LYMP1-003 - Live Cells (AID 962);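 further: cytotoxic hits lower the live-cell protease signal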
Method in brief: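 LYMP1-003 lymphoblastoid cells, 2500/well in complete medium, treated 16 h at 37 C; live-cell protease cleavage of GF-AFC read by fluorescence (Ex/Em 405/510) after 60 min reagent; AC50 from Hill fits of concentration-response.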

[28] = Cell Viability - LYMP1-003 - Assay at 24 hr (AID 963)
Method in brief: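 Human lymphoblastoid LYMP1-003 cells, 2500/well, treated 24 h at 37 C in complete medium. Viability read as intracellular ATP by CellTiter-Glo luminescence after 30 min at room temperature; AC50 from Hill-equation fits of qHTS concentration-response.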

[29] = Cell Viability - LYMP1-003 - Assay at 40 hr (AID 964); further: series mostly up to about 92 µM; nearly all actives have a fitted effect of over 60% in size
Method in brief: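 LYMP1-003 human lymphoblastoid cells, 2500/well, preincubated 5 h at 37 C, then treated with compound for 40 h at 37 C. Intracellular ATP read by CellTiter-Glo luminescence after 30 min at room temperature; AC50 from Hill-equation fits.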

[30] = Cell Viability - LYMP2-003 (AID 965);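 further: cells exposed to compounds for 24 h before reading; nearly all actives have a fitted effect of over 50% in size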
Method in brief: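 Seed 2500 lymphoblastoid cells/well; incubate 5 hr, 37 C; add compounds; incubate 24 hr, 37 C; add CellTiter-Glo, 30 min RT; read luminescence. AC50 from Hill fit.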

[31] = Cell Viability - LYMP2-004 (AID 966); further: nearly all actives have a fitted effect of over 65% in size
Method in brief: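 Lymphoblastoid LYMP2-004 cells, 2500 per well, were preincubated for 5 hr and then treated with compound for 24 h at 37 C in complete medium. Viability was read as cellular ATP by CellTiter-Glo luminescence, and AC50 values were taken from Hill fits to concentration-response data.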

[32] = Cell Viability - LYMP2-005 (AID 967); further: series mostly up to about 92 µM
Method in brief: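 Acute cytotoxicity is scored as a concentration-dependent drop in intracellular ATP in human lymphoblastoid LYMP2-005 cells after 24 h compound treatment. ATP is quantified by luciferase luminescence, and AC50 is derived by Hill-equation modelling.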

[33] = Cell Viability - LYMP2-009 (AID 968); further: series mostly up to about 92 µM; nearly all actives have a fitted effect of over 55% in size
[34] = Cell Viability - LYMP2-011 (AID 969); further: nearly all actives have a fitted effect of over 60% in size
Method in brief: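 2500 cells/well in complete medium, compound-treated 24 h at 37 C. Viability read as intracellular ATP by CellTiter-Glo luminescence after 30 min at room temperature. AC50 from Hill fits of qHTS concentration-response data.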

[35] = Cell Viability - LYMP2-013 (AID 970); further: series mostly up to about 92 µM; nearly all actives have a fitted effect of over 55% in size
Method in brief: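 Human lymphoblastoid LYMP2-013 cells, 2500/well, treated 24 h at 37 C in complete medium; viability as intracellular ATP by CellTiter-Glo luminescence after 30 min. AC50 from Hill fits of qHTS concentration-response.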

[36] = Cell Viability - LYMP2-015 (AID 971); further: nearly all actives have a fitted effect of over 55% in size
Method in brief: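 LYMP2-015 human lymphoblastoid cells (2500/well) in complete medium, compound-treated 24 h at 37 C; viability read as cellular ATP by CellTiter-Glo luminescence after 30 min at room temperature. AC50 from Hill-equation fits of qHTS concentration-response data.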

[37] = Cell Viability - LYMP2-017 (AID 972)
Method in brief: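 LYMP2-017 human lymphoblastoid cells (2500/well) settled 5 hr at 37 C, then exposed to compound 24 hr at 37 C in complete medium. Viability taken as intracellular ATP by CellTiter-Glo luminescence after 30 min at RT; AC50 from Hill fits.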

[38] = Cell Viability - LYMP2-019 (AID 973); further: nearly all actives have a fitted effect of over 55% in size
Method in brief: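 Human lymphoblastoid LYMP2-019 cells (2500/well) preincubated 5 h at 37 C, then treated 24 h at 37 C in complete medium. Viability by CellTiter-Glo ATP luminescence after 30 min at room temperature; AC50 from Hill fits.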

[39] = Cell Viability - LYMP2-021 (AID 974)
Method in brief: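 Human lymphoblastoid LYMP2-021 cells, 2500/well in complete medium, treated 24 hours at 37 C. Intracellular ATP by CellTiter-Glo luminescence (30 min, RT); AC50 from Hill fits of concentration-response.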

[40] = Cell Viability - LYMP2-023 (AID 975)
Method in brief: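 LYMP2-023 human lymphoblastoid cells, 2500/well, preincubated 5 hr at 37 C, then compound-treated 24 hr at 37 C in complete medium. CellTiter-Glo luminescence (ATP) after 30 min at room temperature; AC50 from Hill-equation fits; tetraoctylammonium bromide positive control.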

[41] = Cell Viability - LYMP2-002 (AID 977); further: series mostly up to about 92 µM
Method in brief: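 Luminescent ATP readout (CellTiter-Glo, 30 min room temperature) after 24 h compound exposure at 37 C of a human lymphoblastoid line, 2500 cells/well. AC50 values derived by standard Hill fitting of qHTS concentration-response data.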

Measured: Potency

O=C(Nc1ccccc1)Nc1ccccc1
inactive: [1] > 92 µM | [2] > 92 µM | [3] > 92 µM | [4] > 92 µM | [5] | [6] | [7] | [8] | [9] | [10] | [11] | [12] | [13] | [14] | [15] | [16] | [17] | [18] | [19] | [20] | [21] | [22] | [23] | [24] | [25] | [26] | [27] | [28] | [29] | [30] | [31] | [32] | [33] | [34] | [35] | [36] | [37] | [38] | [39] | [40] | [41]

Reference: PubChem BioAssay (NCATS)
